# Measured values reported in PubChem BioAssay.
# Activity calls are given as the source filed them.
# What was measured:
# [1] = test system: Human papillomavirus type 1a protein E7 (residues 44-93); experiment: small molecules binding HPV E7 44-93 – biochemical, small-molecule microarray, residues 44-93, 635 nm fluorescence, primary screen (AID 1108); conditions: fluorescence 635 nm, higher = more signal;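 note: E7 fragment applied at 1 µg/mL in TBST for 1 h at 4 C; score combines spot fluorescence with its signal to noise ratio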
# [2] = hepatitis C replication reporter changes, two-sided – Huh7 cells, luciferase reporter, HCV replication inhibitor project, primary screen (AID 1109); conditions: Huh7 HCV replicon luciferase reporter, 48 h; higher = more signal;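 note: huh7 hepatoma cells harbouring a luciferase neomycin HCV replicon reporter; luciferase luminescence as measure of HCV replicon replication; test concentration not given here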
# [3] = target: Left-right determination factor 2 (Homo sapiens) (UniProt O00292); experiment: small molecules binding LEFTY2 protein – biochemical, small-molecule microarray, 635 nm fluorescence scan, primary screen (AID 1110); conditions: higher = more signal
# [4] = target: Calmodulin-1 (Homo sapiens) (UniProt P0DP23); experiment: small molecules binding calmodulin-1 with EGTA – biochemical, small-molecule microarray, Cy5-labelled CALM1, profiling panel (AID 1111); conditions: Cy5-CALM1 binding fluorescence, higher = more signal;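 note: labelled calmodulin applied in Tris saline Tween buffer holding calcium plus EGTA and DTT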
# [5] = target: Calmodulin-1 (Homo sapiens) (UniProt P0DP23); experiment: small molecules binding Ca-loaded calmodulin-1 – biochemical, small-molecule microarray, Cy5-labelled CALM1, plus calcium, artefact control for SMM control-protein annotation, profiling panel (AID 1112); conditions: Cy5-CALM1 binding fluorescence, higher = more signal;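 note: score merges spot fluorescence with signal to noise from triplicate slides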
# [6] = probe aWnt5a binding to arrayed compounds – biochemical, biotinylated probe, 635/667 nm fluorescence, primary screen (AID 1113); conditions: small-molecule microarray, higher = more signal;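 note: score merges 667 nm fluorescence intensity with signal-to-noise per printed feature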
# [7] = probe aShh binding to arrayed compounds – biochemical, biotinylated probe, 635/667 nm fluorescence, primary screen (AID 1114); conditions: small-molecule microarray, higher = more signal;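 note: probe is biotin-labelled aShh protein from a stem cell growth factor screen; measures binding of labelled protein to compounds printed on the slide; score merges feature fluorescence at 667 nm with signal-to-noise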
# [8] = probe aNog binding to arrayed compounds – biochemical, biotinylated probe, 635/667 nm fluorescence, primary screen (AID 1115); conditions: small-molecule microarray, higher = more signal;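 note: probe is biotinylated aNog protein used at 0.15 µg/mL for 1 h at 4 C; z-score combines 667 nm fluorescence of each spot with its signal to noise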
# [9] = target: Torsin-1A-interacting protein 1 (Homo sapiens) (UniProt Q5JTV8); experiment: compound microarray binding of lysate hLAP1 – cell lysate, small-molecule microarray, COS7 lysate, 635/667 nm fluorescence, primary screen (AID 1116); conditions: 635 nm fluorescence, higher = more signal
# [10] = target: Alpha-bungarotoxin (Bungarus multicinctus) (UniProt P60615); experiment: compounds binding labelled alpha-BTX control protein – biochemical, small-molecule microarray, Alexa647 label, 635/667 nm fluorescence, artefact control for SMM control protein annotation, profiling panel (AID 1117); conditions: alpha-BTX-A647 binding fluorescence, higher = more signal
# [11] = target: Albumin (Bos taurus) (UniProt P02769); experiment: compounds binding labelled BSA control protein – biochemical, small-molecule microarray, Alexa647 label, 635/667 nm fluorescence, artefact control for SMM control protein annotation, profiling panel (AID 1118); conditions: BSA-A647 binding, fluorescence 635 nm, higher = more signal;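 note: score merges 667 nm emission intensity and signal-to-noise per printed compound spot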
# [12] = probe aXIP binding to arrayed compounds – biochemical, NeuroSMM set, 635/667 nm fluorescence, primary screen (AID 1119); conditions: small-molecule microarray, higher = more signal, called active from +8 up or from −8 down;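 note: probe is the protein aXip251-270 applied at 1 µg/mL to compound-printed slides; binding of probe to printed compounds measured as 667 nm fluorescence plus signal to noise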
# [13] = probe aNOTCH3 binding on compound microarray – biochemical, small-molecule microarray, 635/667 nm fluorescence, primary screen (AID 1120); conditions: higher = more signal;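 note: probe is a biotin-tagged antibody raised against NOTCH3 rather than NOTCH3 protein; score merges spot fluorescence near 667 nm with spot signal to noise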
# [14] = probe aNOTCH2 binding on compound microarray – biochemical, small-molecule microarray, 635/667 nm fluorescence, primary screen (AID 1121); conditions: higher = more signal;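 note: score merges feature fluorescence read at 667 nm with its signal to noise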
# [15] = target: Carbonic anhydrase 2 (Homo sapiens) (UniProt P00918); experiment: compounds binding carbonic anhydrase 2 – biochemical, small-molecule microarray, Alexa647-labelled CAII, profiling panel (AID 1122); conditions: CAII-A647 binding fluorescence, higher = more signal
# [16] = COS7 lysate on small-molecule microarray, probe aHis, 635 nm (AID 1123); conditions: COS7 cell lysate, fluorescence, higher = more signal;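 note: z-score combines 667nm fluorescence intensity with signal-to-noise per printed compound spot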
# [17] = probe aLAP1 signal on lysate-treated microarray – cell lysate, small-molecule microarray, COS7 lysate, primary screen (AID 1124); conditions: probe aLAP1, fluorescence, higher = more signal;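 note: lysate comes from COS7 cells expressing LAP1 and is applied at 0.3 µg/mL; score merges spot fluorescence near 667 nm with signal-to-noise over triplicate slides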
# [18] = test system: Sam68 (KHDRBS1); experiment: compounds binding KHDRBS1 protein – biochemical, small-molecule microarray, 635 nm fluorescence, primary screen (AID 1125); conditions: higher = more signal;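 note: score merges 667 nm channel intensity with signal to noise over triplicate slides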
# [19] = test system: Chordin-like protein 2 (CHRDL2); experiment: compounds binding chordin-like 2 – biochemical, small-molecule microarray, 635 nm fluorescence, primary screen (AID 1126); conditions: fluorescence 635 nm, higher = more signal;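 note: printed compound slides probed with Chrdl2 protein at 4 µg/mL for 1 h at 4 C; score merges 667 nm emission intensity with signal to noise over three replicate slides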
# [20] = target: Concanavalin-A (Canavalia ensiformis) (UniProt P02866); experiment: compounds binding concanavalin A lectin – biochemical, small-molecule microarray, Alexa647 label, 635 nm, artefact control for SMM control protein annotation, primary screen (AID 1127); conditions: ConA-A647 binding fluorescence, higher = more signal;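 note: z combines 667 nm emission intensity with signal-to-noise across three replicate slides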
# Chain of Concanavalin-A (Canavalia ensiformis) (P02866 whole entry, looked up): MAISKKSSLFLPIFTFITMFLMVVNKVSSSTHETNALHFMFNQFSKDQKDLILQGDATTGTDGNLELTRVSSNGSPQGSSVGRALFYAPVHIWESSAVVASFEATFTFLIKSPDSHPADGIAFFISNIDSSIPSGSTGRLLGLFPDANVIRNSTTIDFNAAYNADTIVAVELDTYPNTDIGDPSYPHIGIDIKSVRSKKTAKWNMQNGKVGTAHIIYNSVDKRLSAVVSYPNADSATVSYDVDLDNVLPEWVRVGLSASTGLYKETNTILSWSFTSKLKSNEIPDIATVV
# Chain of Left-right determination factor 2 (Homo sapiens) (O00292 whole entry, looked up): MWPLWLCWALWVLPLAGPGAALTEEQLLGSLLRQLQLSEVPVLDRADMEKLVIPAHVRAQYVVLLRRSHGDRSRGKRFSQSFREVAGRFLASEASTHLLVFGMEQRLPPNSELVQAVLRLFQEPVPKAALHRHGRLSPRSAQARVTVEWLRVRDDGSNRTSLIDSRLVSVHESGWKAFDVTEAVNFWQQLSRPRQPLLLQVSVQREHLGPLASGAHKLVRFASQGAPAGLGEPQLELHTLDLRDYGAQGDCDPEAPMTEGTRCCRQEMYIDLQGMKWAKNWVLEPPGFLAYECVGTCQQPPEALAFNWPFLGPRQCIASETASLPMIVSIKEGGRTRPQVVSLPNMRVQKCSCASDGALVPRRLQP
# Chain of Alpha-bungarotoxin (Bungarus multicinctus) (P60615 whole entry, looked up): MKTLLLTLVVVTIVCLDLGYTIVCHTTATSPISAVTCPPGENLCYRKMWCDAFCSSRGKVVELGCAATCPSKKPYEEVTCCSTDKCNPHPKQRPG
# Chain of Torsin-1A-interacting protein 1 (Homo sapiens) (Q5JTV8 whole entry, looked up): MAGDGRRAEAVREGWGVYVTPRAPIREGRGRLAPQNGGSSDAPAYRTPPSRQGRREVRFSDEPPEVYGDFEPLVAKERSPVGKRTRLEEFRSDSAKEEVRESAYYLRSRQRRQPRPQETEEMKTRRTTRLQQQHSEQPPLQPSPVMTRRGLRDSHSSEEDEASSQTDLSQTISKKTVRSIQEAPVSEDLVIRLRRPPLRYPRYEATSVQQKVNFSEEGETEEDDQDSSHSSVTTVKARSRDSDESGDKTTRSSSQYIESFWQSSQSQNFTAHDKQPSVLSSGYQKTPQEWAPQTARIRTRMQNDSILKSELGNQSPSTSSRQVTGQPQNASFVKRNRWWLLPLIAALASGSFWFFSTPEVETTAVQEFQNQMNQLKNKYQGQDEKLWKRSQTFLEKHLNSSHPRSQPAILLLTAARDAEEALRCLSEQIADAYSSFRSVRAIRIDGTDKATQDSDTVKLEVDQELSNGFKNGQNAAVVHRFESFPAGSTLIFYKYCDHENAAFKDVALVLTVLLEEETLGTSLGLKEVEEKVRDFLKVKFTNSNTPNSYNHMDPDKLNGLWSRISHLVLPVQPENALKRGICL
# Chain of Albumin (Bos taurus) (P02769 whole entry, looked up): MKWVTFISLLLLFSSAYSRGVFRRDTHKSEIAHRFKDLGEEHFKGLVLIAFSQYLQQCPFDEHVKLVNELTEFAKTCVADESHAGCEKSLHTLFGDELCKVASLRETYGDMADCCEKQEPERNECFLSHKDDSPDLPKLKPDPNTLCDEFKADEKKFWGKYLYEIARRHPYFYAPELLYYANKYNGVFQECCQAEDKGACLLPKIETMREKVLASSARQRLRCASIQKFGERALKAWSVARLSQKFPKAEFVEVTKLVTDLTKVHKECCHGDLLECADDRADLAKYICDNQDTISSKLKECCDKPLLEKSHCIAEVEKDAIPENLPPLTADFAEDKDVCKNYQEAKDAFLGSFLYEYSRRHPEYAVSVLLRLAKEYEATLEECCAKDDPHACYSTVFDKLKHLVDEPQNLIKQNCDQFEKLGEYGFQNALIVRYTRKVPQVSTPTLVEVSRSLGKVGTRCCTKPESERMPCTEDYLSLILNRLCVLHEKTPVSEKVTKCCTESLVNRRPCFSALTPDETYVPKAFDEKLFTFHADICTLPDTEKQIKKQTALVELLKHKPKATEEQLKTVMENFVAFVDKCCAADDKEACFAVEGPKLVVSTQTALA
SMILES,composite z-score [1],z-score [2],composite z-score [3],composite z-score [4],composite z-score [5],composite z-score [6],composite z-score [7],composite z-score [8],composite z-score [9],composite z-score [10],composite z-score [11],composite Z-score [12],composite z-score [13],composite z-score [14],composite z-score [15],composite z-score [16],composite z-score [17],composite z-score [18],composite z-score [19],composite z-score [20]
COC(=O)C(CC#Cc1ccc2c(c1)[C@]1(C(=O)N2)[C@H](c2ccc(OCCO)cc2)N2[C@H](c3ccccc3)[C@H](c3ccccc3)OC(=O)[C@H]2[C@@H]1C(N)=O)C(=O)OC,1.41,-1.68,-0.584,0.627,-0.113,-0.156,-0.123,-0.14,-0.358,1.4,0.734,-0.0003 (inactive),-0.209,-0.136,0.389,2.2,0.431,1.06,-0.907,1.14
Cc1cccc([C@H]2C[C@H]3C(Br)=C[C@@]2(CO)C(=O)[C@]32CO2)c1,0.863,-1.27,-0.427,-0.496,-0.0921,-0.0566,-0.0348,0.247,-0.374,-0.357,-0.155,-0.288 (inactive),-0.108,-0.147,0.362,0.182,-0.24,0.671,-0.15,-0.0472
COCCCNC(=O)[C@@]1(Cc2ccccc2I)c2ccccc2C(=O)N(C2CCCCC2)[C@H]1c1ccc(CO)cc1,1.13,-1.45,-0.418,0.634,0.305,-0.0061,0.313,-0.417,1.57,1.19,0.653,0.732 (inactive),-0.0377,-0.112,0.544,2.36,0.386,1.03,-0.415,0.75
C=CCN1C(=O)[C@@]2(O[C@@H](CCO)[C@H]([Si](C)(C)c3ccc(OC)cc3)[C@H]2C)c2cc(N3CCCCC3=O)ccc21,1.36,-3.29,0.264,0.721,0.519,-0.091,0.151,0.197,0.813,1.14,0.446,0.734 (inactive),0.239,-0.108,0.429,1.17,0.0635,0.702,0.285,0.901
COC(=O)[C@@]1(Cc2ccc(F)cc2)[C@H]2c3cc(C(=O)N(C)C)n(Cc4ccc(C(F)(F)F)nc4)c3C[C@H]2CN1C(=O)c1ccccc1,1.38,-2.42,0.22,2.27,0.789,0.15,0.25,-0.235,0.0971,0.922,0.98,-0.387 (inactive),0.894,-0.0531,0.726,3.26,0.311,1.33,0.214,1.1
COCCOC(=O)N1C(=O)[C@@]2(c3cc(C#CCNC(N)=O)ccc31)[C@H](c1ccccc1OCCO)N1[C@H](c3ccccc3)[C@H](c3ccccc3)OC(=O)[C@H]1[C@@H]2C(=O)N1CCCCCCC1,0.6,-1.84,0.621,1.47,0.716,0.14,0.31,-0.499,1.02,1.68,0.0576,0.627 (inactive),0.0556,-0.121,0.447,0.75,1.41,1.32,0.354,1.12
